KCNQ2 pot – potentiators of rat KCNQ2 potassium channel | O88943 | CHO-K1 KCNQ2, FluxOR thallium flux fluorescence; stronger effect = higher value | B-score at 10 µM | 0.54% of 310,000 active;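 active = fluorescence ratio B-score at least 3 SD of library B-scores, with initial fluorescence B-score within 3 of them, cut at about 5.3 in these data; same plate scores as AID 2156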;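 also: B-score of peak minus minimum over baseline fluorescence ratio after K+ and Tl+ stimulus; positive B-score means potentiation of KCNQ2 with more thallium influx and brighter signal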
KCNQ2 block – inhibitors of rat KCNQ2 potassium channel; B-score at 10 µM; 1.1% of 310,000 active; CHO-K1 KCNQ2, FluxOR thallium flux, 20 min; stronger effect = lower value; O88943; AID 2156;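 active = fluorescence ratio B-score at most minus 3 library SDs, with starting brightness B-score within 2 library SDs, cut at about -5.5 in these data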
Kir21 conf inh – confirmation of mouse Kir2.1 potassium channel inhibitors; shares compounds with KCNQ2 pot; Kir2.1-expressing cells, FluxOR thallium flux fluorescence; stronger effect = lower value; Tl flux remaining, % of negative control (stronger effect = lower value), % at 10 µM; 41% of 2,300 active; AID 2032;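 active = Primary-screen hit whose thallium flux fell at least 3 control SD below untreated wells in both duplicates, with normal baseline fluorescence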
Target sequence (P35561 whole entry, looked up): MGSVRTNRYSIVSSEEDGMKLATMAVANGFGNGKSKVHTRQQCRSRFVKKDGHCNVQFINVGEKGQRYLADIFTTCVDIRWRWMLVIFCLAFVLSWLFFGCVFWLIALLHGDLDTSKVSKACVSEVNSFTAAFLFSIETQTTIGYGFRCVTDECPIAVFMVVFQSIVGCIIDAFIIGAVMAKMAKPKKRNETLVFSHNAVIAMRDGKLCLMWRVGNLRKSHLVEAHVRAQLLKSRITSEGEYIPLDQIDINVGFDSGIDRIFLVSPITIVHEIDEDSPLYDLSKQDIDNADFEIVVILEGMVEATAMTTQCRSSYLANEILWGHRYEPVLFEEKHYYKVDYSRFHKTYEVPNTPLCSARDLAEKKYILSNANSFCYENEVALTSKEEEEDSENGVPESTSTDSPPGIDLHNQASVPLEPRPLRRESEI
HEK293 ctr – parental HEK293 activity in Kir2.1 inhibitor counter-screen | FluxOR signal as % of negative control (100 = no effect), % at 10 µM | AID 2105 | shares compounds with KCNQ2 pot | 19% of 2,300 active | parental HEK293 cells, FluxOR thallium flux fluorescence; 0% = unstimulated blank wells;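 active = dye signal at least 3 control SD above or below untreated wells in both duplicates, raw fluorescence within 3, either direction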;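 also: percent is based on the flux ratio of peak minus minimum fluorescence over baseline F0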
CHO-K1 ctr – counter-screen for KCNQ2 potentiators: effect in parental CHO-K1 cells; FluxOR thallium flux fluorescence; zero = vehicle mean+3SD, 100% = vehicle-minus-blank window; 43% of 1,200 active; shares compounds with KCNQ2 pot; activity increase over 3SD of controls, % at 10 µM;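 active = signal rise of at least 3 SD above the untreated control mean, in both duplicate wells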;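 also: counter screen of KCNQ2 potentiator hits so any rise reflects channel-independent effects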
KCNQ1 sel pot – human KCNQ1 counter-target activity of KCNQ2 potentiators | shares compounds with KCNQ2 pot | CHO KCNQ1 stable, FluxOR thallium flux fluorescence; beyond 3SD, as % of vehicle-control signal | activation over 3SD threshold, % at 10 µM | 28% of 1,200 active | AID 2283;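 active = fluorescence ratio rise of at least 3 SD of vehicle wells above their mean, in both replicate wells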
KCNQ2 pot confirm – confirmation of rat KCNQ2 potassium channel potentiators | shares compounds with KCNQ2 pot | CHO-KCNQ2 cells, FluxOR thallium flux fluorescence | potentiation, less the hit threshold, % at 10 µM | 68% of 1,200 active;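 active = fluorescence ratio rising 3 SD or more over the vehicle control mean in both replicates, plus primary screen hit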;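 also: peak minus minimum thallium fluorescence divided by baseline after K/Tl stimulus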
Kir2-1 sel – selectivity of KCNQ2 potentiators: effect on mouse Kir2.1. shares compounds with KCNQ2 pot. HEK293 Kir2.1, FluxOR thallium flux fluorescence. activity over 3SD threshold, % at 10 µM. 2% of 1,200 active;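 active = fluorescence ratio rise of at least 3 SD above the vehicle-control mean, seen in both replicates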
KCNQ2 W236L pot – KCNQ2 potentiators acting on retigabine-insensitive rat KCNQ2 W236L mutant; shares compounds with KCNQ2 pot; CHO KCNQ2-W236L, automated patch clamp current; current increase over 3SD of negative controls (%), stronger effect = higher value, % at 25 µM; 10% of 940 active; AID 2558;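 active = current increase at least 3 SD of the untreated controls above them in both duplicate recordings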
A number is an active result; - = inactive; . = no result given; ! = not confirmed by another sample. The list is not random: actives were taken first. Their share in the collection is about 1.6%.

SMILES | KCNQ2 pot | KCNQ2 block | Kir21 conf inh | HEK293 ctr | others
O=C(c1ccco1)N1CCN(C(=O)C2CC(=O)N(c3ccc(Cl)cc3)C2)CC1 (configuration not stated) | - | - | . | .
COC(=O)C1CCN(C(=O)C2CCN(C(=O)[C@@H](NS(=O)(=O)c3ccc(C)cc3)C(C)C)CC2)CC1 | . | - | . | .
C/C(=C\C(=O)c1ccc(Br)cc1)Nc1ccc(Cl)cc1 | . | - | . | .
CC(C)C(=O)Nc1cccc(C(=O)Nc2nnc(C(C)C)s2)c1 | - | - | . | .
COc1ccc(C(=O)Nc2nnc(-c3ccc(F)cc3)s2)c(OC)c1 | 10 | - | - | - | CHO-K1 ctr=-;KCNQ1 sel pot=19;KCNQ2 pot confirm=-;Kir2-1 sel=-
O=C(COC(=O)c1cccnc1)Nc1ccc2c(c1)OCO2 | . | - | . | .
N#C/C(C(=O)N1CCCC1)=C1/N=C(N)c2ccccc21 | - | - | . | .
CCN(Cc1ccccc1)C(=S)NC(=O)c1ccccc1Br | 8.6 | - | - | 418% | CHO-K1 ctr=-;KCNQ1 sel pot=52;KCNQ2 pot confirm=46;Kir2-1 sel=-;KCNQ2 W236L pot=-
O=C(NCc1ccc2c(c1)OCO2)NC1CCCCC1 | 5.7 | - | - | - | CHO-K1 ctr=38;KCNQ1 sel pot=-;KCNQ2 pot confirm=-;Kir2-1 sel=-
COc1ccc(-c2nc(CS(=O)CC(=O)NC3CCCc4ccccc43)c(C)o2)cc1OC (configuration not stated) | . | - | . | .
CCOC(=O)C1(Cc2ccccc2C)CCCN(S(=O)(=O)CC)C1 (configuration not stated) | . | - | . | .
COc1cc(CN2CCCN(C)CC2)cc([N+](=O)[O-])c1O | - | - | . | .
CCOC(=O)CNC(=O)Cn1cnc2c(nnn2-c2ccccc2)c1=O | - | - | . | .
COc1ccc(C(=O)Oc2coc(CSc3nnc(NC(=O)c4cccs4)s3)cc2=O)cc1 | . | - | . | .
Cc1cc(C)nc(NC(=O)c2cc(-c3ccc(C)s3)nc3ccccc23)c1 | . | - | . | .
CCOC(=O)C1CCN(Cc2c(O)ccc3ccccc23)CC1 | - | - | 70% | -
CCN(CC)c1ccc(/C=C/C(=O)c2cccnc2)cc1 | . | - | . | .
CCOc1ccc2nc(SC3CC(=O)N(c4ccc(C)cc4)C3=O)sc2c1 (configuration not stated) | . | - | . | .
CCOc1ccc(C2CC(=O)NC2=O)cc1 (configuration not stated) | - | - | . | .
COCCOC(=O)c1c(C)oc2ccc(O)c(CN3CCC(C)CC3)c12 | - | - | . | .
CN1/C(=C\C(=O)Nc2ccc(Br)cc2)C(C)(C)c2ccccc21 | . | - | . | .
COc1ccc(CCN(C)C(=O)c2ccc(COc3ccccc3)o2)cc1OC | . | - | 56.0% | -
CCCCCC/C=C/c1ccc(OC)c([C@H]2[C@H]3C=CC[C@@H](C)[C@@H]3C(=O)N2Cc2ccccc2)c1 | - | - | . | .
Cc1ccc2c(CC(=O)OCc3nc(N)nc(Nc4ccccc4C)n3)coc2c1 | 11 | - | - | - | CHO-K1 ctr=17;KCNQ1 sel pot=-;KCNQ2 pot confirm=15;Kir2-1 sel=-;KCNQ2 W236L pot=-
COc1ccc(-c2cc(C(=O)NNC(=O)c3csc(N4CCOCC4)n3)c3ccccc3n2)cc1OC | - | - | . | .
SMILES | KCNQ2 pot | KCNQ2 block | Kir21 conf inh | HEK293 ctr | others
COC(=O)Nc1ccc(S(=O)(=O)N2CCCC(C(=O)NC3CCS(=O)(=O)C3)C2)cc1 (configuration not stated) | - | - | . | .
COc1ccccc1CNc1ncc(-c2ccc(F)cc2)n1C | - | - | . | .
COc1ccc(C2=NOC3(CC(=O)N(c4ccc(F)cc4)C3=O)C2)cc1 (configuration not stated) | - | - | . | .
CC1=NN(C(=O)c2c(Br)cnn2C)C(O)(C(F)(F)F)C1 (configuration not stated) | 14 | - | - | - | CHO-K1 ctr=-;KCNQ1 sel pot=-;KCNQ2 pot confirm=-;Kir2-1 sel=-
Cc1ccc(CNC(=O)C2CCN(S(=O)(=O)c3ccc4c(c3)CC(C)N4C(=O)C3CCC3)CC2)o1 (configuration not stated) | 6.6 | - | - | - | CHO-K1 ctr=-;KCNQ1 sel pot=-;KCNQ2 pot confirm=-;Kir2-1 sel=-
O=C(CSc1ccccc1)N(c1ccc(Br)cc1)c1nccs1 | . | - | . | .
COc1cc2ccc3c(CCN(C)C)cc(OC)c(OC)c3c2cc1OC | - | - | . | .
O=C(NNC1=C(C(=O)C(F)(F)F)CCC1)c1ccc(Cl)cc1 | 7.8 | - | - | - | CHO-K1 ctr=18;KCNQ1 sel pot=-;KCNQ2 pot confirm=4.8;Kir2-1 sel=-;KCNQ2 W236L pot=-
CCOC(=O)c1c(NC(=O)C(C)Sc2nnc(C)c(=O)[nH]2)sc2c1CCCC2 (configuration not stated) | . | - | . | .
Cc1ccc(-n2nc3c(c2NC(=O)c2cccs2)CS(=O)(=O)C3)cc1C | - | - | . | .
Oc1c(CN2CCOCC2)cc(COCc2ccccc2)c2cccnc12 | 11 | - | - | - | CHO-K1 ctr=-;KCNQ1 sel pot=-;KCNQ2 pot confirm=26;Kir2-1 sel=-;KCNQ2 W236L pot=-
CC(C)Oc1ccc(C(=O)Nc2nnc(C3=COCCO3)o2)cc1 | 5.3 | - | - | - | CHO-K1 ctr=91;KCNQ1 sel pot=-;KCNQ2 pot confirm=-;Kir2-1 sel=-;KCNQ2 W236L pot=-
CC1=NN(C(N)=S)C(=O)C1N=Nc1cccc(Cl)c1C (configuration not stated) | 40 | - | - | - | CHO-K1 ctr=-;KCNQ1 sel pot=-;KCNQ2 pot confirm=110;Kir2-1 sel=-;KCNQ2 W236L pot=-
CC1(c2ccccc2)CC(C)(C)N2C(=O)C3(C(C#N)=C(N)Oc4cc(O)ccc43)c3cccc1c32 (configuration not stated) | - | - | . | .
CCOC(=O)C1CCN(C(=S)Nc2ccc(CC)cc2)CC1 | - | - | . | .
O=C(N[C@@H](Cc1c[nH]c2ccccc12)C(=O)O)c1ccc(Cl)cc1 | - | - | . | .
CCCCCOc1ccc(Br)cc1/C(C)=N/NC1=NCCN1 | . | - | 16% | -
O=C(Nc1nnc(C2CC2)s1)c1n[nH]c(=O)c2ccccc12 | - | - | . | .
O=C(N/C=C/c1ccco1)Nc1cccc(Cl)c1 | 13.5 | - | - | - | CHO-K1 ctr=-;KCNQ1 sel pot=-;KCNQ2 pot confirm=61.1;Kir2-1 sel=-;KCNQ2 W236L pot=-
O=C(COc1ccc(Br)cc1)N(Cc1ccccc1)c1ccccn1 | . | - | . | .
CCNc1nc(NCC)n2c(SCC(=O)N(CC)C3CCCCC3)nnc2n1 | - | - | . | .
O=C(c1cccc(Br)c1)c1cn(-c2ccccc2)nc1C(=O)c1ccccc1 | . | - | . | .
CN(Cc1ccc(C#CCCO)cc1)CC1CCCN(CCc2ccc(Cl)cc2)C1 (configuration not stated) | . | - | 40% | -
C=CCn1c(/N=C/c2ccc(OC)cc2)nc2ccccc21 | - | - | . | .
Cn1c(COc2cccc3ccccc23)nnc1SCC(=O)OC1CCCCC1 | . | - | . | .
SMILES | KCNQ2 pot | KCNQ2 block | Kir21 conf inh | HEK293 ctr | others
Cc1occc1C(=O)Nc1ccc2ccccc2c1 | 13 | - | - | - | CHO-K1 ctr=105;KCNQ1 sel pot=-;KCNQ2 pot confirm=60;Kir2-1 sel=-;KCNQ2 W236L pot=-
O=C(NCCCSc1ccccc1)c1cc(Br)ccc1O | . | - | . | .
Cc1cc(C)c(NC(=O)c2ccoc2C)c(C)c1 | 6.1 | - | - | - | CHO-K1 ctr=-;KCNQ1 sel pot=-;KCNQ2 pot confirm=9.5;Kir2-1 sel=-;KCNQ2 W236L pot=-
O=C(c1sc2ccccc2c1Cl)N1CCN(c2ccccc2F)CC1 | . | - | . | .
Cc1cc(C)c(-c2cc(NC(=O)COC(=O)c3ccc(CO)cc3)n(-c3ccccc3)n2)cc1C | . | - | . | .
CCCc1nc(SCC(=O)N2CCN(c3ccccc3)CC2)c2c(=O)n(C)c(=O)n(C)c2n1 | - | - | . | .
